Holding throughout (experiment): yeast three-hybrid, YBZ-1, SC-Leu-His + 0.5 mM 3-AT, 4 days
Holding throughout (conditions): tags: N-Gal4 AD-HA kept; label: inside an RPR1-promoter hybrid RNA with tandem MS2 sites; ssRNA

One test deals with PUM1 PUF domain R1-YWR (Homo sapiens, UniProt Q14671 828-1176, S863Y;R864W;Q867R). In a few lines: (§1)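 The interaction score is the logarithmic change in variant frequency from input to selection. It uses log2, with a pseudocount of 1 for absent variants, and frequencies came from PCR-amplified, Illumina-sequenced repeat regions. The libraries were Pumilio-1 PUF domains randomized at the three base-contacting residues per repeat, co-expressed with matching RNA elements in strain YBZ-1 (LexA–MS2 coat fusion, HIS3 reporter). Plating lasted four days on SC-Leu (input) or SC-Leu-His + 0.5 mM 3-AT (selection).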

The next test concerns the target T1, PUM1 PUF domain R6-VWA (Homo sapiens, UniProt Q14671 828-1176, N1043V;Y1044W;Q1047A).
T1 sequence: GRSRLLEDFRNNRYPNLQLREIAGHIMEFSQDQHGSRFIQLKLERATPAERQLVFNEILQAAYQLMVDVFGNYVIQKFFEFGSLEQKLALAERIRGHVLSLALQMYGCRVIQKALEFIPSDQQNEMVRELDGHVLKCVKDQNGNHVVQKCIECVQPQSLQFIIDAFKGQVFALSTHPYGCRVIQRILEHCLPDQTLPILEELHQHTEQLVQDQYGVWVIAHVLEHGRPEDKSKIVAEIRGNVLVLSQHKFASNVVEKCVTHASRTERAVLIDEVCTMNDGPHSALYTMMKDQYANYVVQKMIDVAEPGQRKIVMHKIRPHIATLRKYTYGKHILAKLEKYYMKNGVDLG
A digest of the protocol:
as §1

For the next test, the target named is PUM1 PUF domain R4-GNR (Homo sapiens, UniProt Q14671 828-1176, N971G;H972N;Q975R). In a few lines:
as §1

The target of another test is PUM1 PUF domain R3-MRS (Homo sapiens, UniProt Q14671 828-1176, C935M;Q939S). A digest of the protocol:
as §1

A further test addresses PUM1 PUF domain R5-LWA (Homo sapiens, UniProt Q14671 828-1176, C1007L;R1008W;Q1011A). A digest of the protocol:
as §1

The next test has as its target PUM1 PUF domain R5-RRP (Homo sapiens, UniProt Q14671 828-1176, C1007R;Q1011P). A digest of the protocol:
as §1

In the next test the target is PUM1 PUF domain R4-PWN (Homo sapiens, UniProt Q14671 828-1176, N971P;H972W;Q975N). In a few lines: as §1
The next test addresses PUM1 PUF domain R4-DFT (Homo sapiens, UniProt Q14671 828-1176, N971D;H972F;Q975T). In a few lines:
as §1

The target of the next test is PUM1 PUF domain R7-RQL (Homo sapiens, UniProt Q14671 828-1176, S1079R;N1080Q;E1083L). A digest of the protocol:
as §1

The next test concerns the target PUM1 PUF domain R3-RPG (Homo sapiens, UniProt Q14671 828-1176, C935R;R936P;Q939G). A digest of the protocol: as §1

Chain of PUM1 PUF domain R5-LWA (Q14671 828-1176 C1007L/R1008W/Q1011A): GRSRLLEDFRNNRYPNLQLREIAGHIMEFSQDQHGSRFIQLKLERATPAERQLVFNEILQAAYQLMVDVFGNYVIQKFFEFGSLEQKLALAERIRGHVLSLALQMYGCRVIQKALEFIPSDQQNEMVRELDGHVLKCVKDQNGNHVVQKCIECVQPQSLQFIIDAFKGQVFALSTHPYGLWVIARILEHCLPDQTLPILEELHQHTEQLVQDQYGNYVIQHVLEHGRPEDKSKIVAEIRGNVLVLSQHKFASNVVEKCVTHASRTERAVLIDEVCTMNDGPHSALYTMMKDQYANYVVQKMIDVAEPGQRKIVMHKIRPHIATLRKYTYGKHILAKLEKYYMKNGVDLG
Chain of PUM1 PUF domain R5-RRP (Q14671 828-1176 C1007R/Q1011P): as the sequence (Q14671 828-1176 C1007L/R1008W/Q1011A) above, with L180R, W181R, A184P counted along it

As for “GGCUAGAACUAGUGGAUCCCCCGGCGCCCGGCGGCUCGAGCCCGGGUAAGUGUAAAUCGUCUGCAUGCCGCCGGGCGCCAUGCCUGCAGGUCGACUCUAGAAAACAUG”, in the test with PUM1 PUF domain R1-YWR, the binding signal is 4.68 log2 enrichment (interaction score).

For “GGCUAGAACUAGUGGAUCCCCCGGCGCCCGGCGGCUCGAGCCCGGGUAAGUGAAAAUAGUCUGCAUGCCGCCGGGCGCCAUGCCUGCAGGUCGACUCUAGAAAACAUG”, in the test with PUM1 PUF domain R6-VWA, the binding signal was 6 log2 enrichment (interaction score).

With “GGCUAGAACUAGUGGAUCCCCCGGCGCCCGGCGGCUCGAGCCCGGGUAAGUGUAUAUAGUCUGCAUGCCGCCGGGCGCCAUGCCUGCAGGUCGACUCUAGAAAACAUG”, the binding signal with PUM1 PUF domain R4-GNR was 3.44 log2 enrichment (interaction score).

Regarding “GGCUAGAACUAGUGGAUCCCCCGGCGCCCGGCGGCUCGAGCCCGGGUAAGUGUAAGUAGUCUGCAUGCCGCCGGGCGCCAUGCCUGCAGGUCGACUCUAGAAAACAUG”, the binding signal with PUM1 PUF domain R3-MRS is 4.95 log2 enrichment (interaction score).

In the case of “GGCUAGAACUAGUGGAUCCCCCGGCGCCCGGCGGCUCGAGCCCGGGUAAGUGUUAAUAGUCUGCAUGCCGCCGGGCGCCAUGCCUGCAGGUCGACUCUAGAAAACAUG”, the results for the binding signal with PUM1 PUF domain R5-LWA and with PUM1 PUF domain R5-RRP were 3.28 log2 enrichment (interaction score) and 4.7 log2 enrichment (interaction score), respectively.

As for “GGCUAGAACUAGUGGAUCCCCCGGCGCCCGGCGGCUCGAGCCCGGGUAAGUGUCAAUAGUCUGCAUGCCGCCGGGCGCCAUGCCUGCAGGUCGACUCUAGAAAACAUG”, the binding signal in the test with PUM1 PUF domain R5-RRP was 5.07 log2 enrichment (interaction score).

Regarding “GGCUAGAACUAGUGGAUCCCCCGGCGCCCGGCGGCUCGAGCCCGGGUAAGUGUAAAUAGUCUGCAUGCCGCCGGGCGCCAUGCCUGCAGGUCGACUCUAGAAAACAUG”, the binding signal with PUM1 PUF domain R4-PWN was 2.08 log2 enrichment (interaction score); in the test with PUM1 PUF domain R5-LWA, 1.66 log2 enrichment (interaction score); with PUM1 PUF domain R4-DFT it was 3.18 log2 enrichment (interaction score); with PUM1 PUF domain R5-RRP, 3.17 log2 enrichment (interaction score); in the test with PUM1 PUF domain R6-VWA, 4.02 log2 enrichment (interaction score).

With “GGCUAGAACUAGUGGAUCCCCCGGCGCCCGGCGGCUCGAGCCCGGGUAAGUGUGAAUAGUCUGCAUGCCGCCGGGCGCCAUGCCUGCAGGUCGACUCUAGAAAACAUG”, the results for the binding signal with PUM1 PUF domain R5-LWA and with PUM1 PUF domain R5-RRP were 1.01 log2 enrichment (interaction score) and 1.27 log2 enrichment (interaction score), respectively.

For the sequence “GGCUAGAACUAGUGGAUCCCCCGGCGCCCGGCGGCUCGAGCCCGGGUAAGUUUAAAUAGUCUGCAUGCCGCCGGGCGCCAUGCCUGCAGGUCGACUCUAGAAAACAUG”, in the test with PUM1 PUF domain R7-RQL, the binding signal was 3.63 log2 enrichment (interaction score).

Regarding “GGCUAGAACUAGUGGAUCCCCCGGCGCCCGGCGGCUCGAGCCCGGGUAAGUGUACAUAGUCUGCAUGCCGCCGGGCGCCAUGCCUGCAGGUCGACUCUAGAAAACAUG”, the binding signal in the test with PUM1 PUF domain R4-GNR is 1.04 log2 enrichment (interaction score).

For the sequence “GGCUAGAACUAGUGGAUCCCCCGGCGCCCGGCGGCUCGAGCCCGGGUAAGUGUAAUUAGUCUGCAUGCCGCCGGGCGCCAUGCCUGCAGGUCGACUCUAGAAAACAUG”, the binding signal in the test with PUM1 PUF domain R3-MRS is 2.96 log2 enrichment (interaction score); with PUM1 PUF domain R3-RPG it was 4.38 log2 enrichment (interaction score).

“GGCUAGAACUAGUGGAUCCCCCGGCGCCCGGCGGCUCGAGCCCGGGUAAGUGUAAAUUGUCUGCAUGCCGCCGGGCGCCAUGCCUGCAGGUCGACUCUAGAAAACAUG”: the binding signal with PUM1 PUF domain R1-YWR was 4.46 log2 enrichment (interaction score).

Source of the values: article PMC8384837, “Expanding the binding specificity for RNA recognition by a PUF domain”.
